Consider eight molecules from PubChem BioAssay (NCI).

About 83,000 compounds went through this panel and 20% of them were active in at least one assay; those are over-represented in the sample as a whole.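 Step 1: grow cells in 96-well plates. Step 2: add test compound at a single concentration. Step 3: incubate 48 h. Step 4: record percent growth.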 Unmarked numbers belong to inactive results. The source made the active and inactive calls. The calls were made as follows: active = growth percent below 10; inactive = the rest.

Test systems include SR leukemia; RPMI-8226 leukemia; OVCAR-8 ovarian; OVCAR-5 ovarian; OVCAR-4 ovarian; SK-OV-3 ovarian; IGROV1 ovarian; OVCAR-3 ovarian; HS 578T breast; NCI/ADR-RES ovarian; T-47D breast; BT-549 breast; MDA-MB-435 melanoma; SW-620 colon; MCF7 breast; HCT-116 colon; HCC-2998 colon; KM12 colon.
What all share (experiment): NCI-60 one-dose screen, 48 h (100 = growth as untreated, 0 = no growth, -100 = all killed)
What all share (settings): 10 µM unless noted

Consider `CCCCC(CC)OC(=O)C(Br)CC` (centres undefined), for which the growth with SR leukemia is 94.3%; with RPMI-8226 leukemia, 113%; with OVCAR-8 ovarian, 101%; with OVCAR-5 ovarian, 106%; in the assay on OVCAR-4 ovarian it was 90.6%; in the assay with SK-OV-3 ovarian it was 114%. Also, the growth in the assay on IGROV1 ovarian is 105%; in the assay with OVCAR-3 ovarian, 104%; with HS 578T breast, 101%; with NCI/ADR-RES ovarian, 98.7%; with T-47D breast, 103%; with BT-549 breast, 100%. The growth in the assay with MDA-MB-435 melanoma is 109%; in the assay with SW-620 colon, 114%; with MCF7 breast it was 102%; with HCT-116 colon, 101%; in the assay on HCC-2998 colon it was 104%; in the assay on KM12 colon it was 101%.

As to `CC(=O)c1cc2c(N)c(C(=O)Nc3cccc4c3OCCO4)sc2nc1C`, the growth in the assay with SR leukemia was 80.8%; with RPMI-8226 leukemia it was 99.7%; in the assay on OVCAR-8 ovarian it was 106%; with OVCAR-5 ovarian, 100%; with OVCAR-4 ovarian, 110%; in the assay with SK-OV-3 ovarian, 35.8%. For the same molecule, the growth is 101% in the assay with IGROV1 ovarian; 105% in the assay on OVCAR-3 ovarian; 96.3% in the assay with HS 578T breast; 96.8% with NCI/ADR-RES ovarian; 56% in the assay with T-47D breast; 103% in the assay on BT-549 breast. For the same molecule, the growth was 24.1% in the assay with MDA-MB-435 melanoma; 95.1% in the assay on SW-620 colon; 94.9% in the assay with MCF7 breast; 96.4% with HCT-116 colon; 95% with HCC-2998 colon; 98.7% with KM12 colon.

Turning to `COc1cccc(CC(C)=C(c2ccc(OCCN3CCCCC3)cc2)c2ccc(OCCN3CCCCC3)cc2)c1`, the growth is -41.2% (active) in the assay with SR leukemia; -45.8% (active) in the assay on RPMI-8226 leukemia; -50.3% (active) in the assay on OVCAR-8 ovarian; 24% in the assay with OVCAR-5 ovarian; -49% (active) with OVCAR-4 ovarian; 76.9% in the assay with SK-OV-3 ovarian. The growth was -10.5% (active) in the assay on IGROV1 ovarian; -40.7% (active) with OVCAR-3 ovarian; -50% (active) with HS 578T breast; -13.3% (active) in the assay on NCI/ADR-RES ovarian; -42.4% (active) in the assay with T-47D breast; 44.6% with BT-549 breast. Further, the growth with MDA-MB-435 melanoma is -96.6% (active); in the assay with SW-620 colon it was -71.2% (active); with MCF7 breast, -81.4% (active); in the assay on HCT-116 colon, -64.7% (active); with HCC-2998 colon, -68.8% (active); in the assay on KM12 colon, -30.9% (active).

On to `CCC(=O)Oc1ccc(/C(=C(/C)Cc2cccc(OC)c2)c2ccc(OCCN(C)C)cc2)cc1`, for which the growth was -0.896% (active) with SR leukemia; 70.7% with RPMI-8226 leukemia; 102% in the assay on OVCAR-8 ovarian; 99.1% in the assay with OVCAR-5 ovarian; 87.3% with OVCAR-4 ovarian; 114% in the assay on SK-OV-3 ovarian. Further, the growth was 95.4% with IGROV1 ovarian; 92% in the assay on OVCAR-3 ovarian; 93.5% in the assay on HS 578T breast; 100% in the assay on NCI/ADR-RES ovarian; 86.7% in the assay on T-47D breast; 95.7% in the assay with BT-549 breast. For the same molecule, the growth in the assay on MDA-MB-435 melanoma is 9.82% (active); in the assay with SW-620 colon, 74.2%; in the assay with MCF7 breast it was 45.1%; with HCT-116 colon, 71.8%; in the assay with HCC-2998 colon, 95.1%; with KM12 colon, 86.3%.

In the case of `COc1cccc(/C=C2\Oc3cc(OCCCN4CCCC4)ccc3C2=O)c1OC`, the growth with SR leukemia is 70.8%; with RPMI-8226 leukemia, 88.6%; in the assay on OVCAR-8 ovarian it was 94%; in the assay with OVCAR-5 ovarian it was 94.9%; with OVCAR-4 ovarian, 99.9%; with SK-OV-3 ovarian, 110%. In addition, the growth in the assay on IGROV1 ovarian is 96.1%; in the assay on OVCAR-3 ovarian it was 99%; with HS 578T breast, 93.9%; with NCI/ADR-RES ovarian it was 97.3%; in the assay with T-47D breast, 97.2%; in the assay on BT-549 breast, 87.7%. The growth was 99% with MDA-MB-435 melanoma; 98.6% with SW-620 colon; 87% in the assay on MCF7 breast; 83.7% in the assay on HCT-116 colon; 113% in the assay with HCC-2998 colon; 102% in the assay with KM12 colon.

Take `CC(C)(C)n1cc(-c2ccnc(NCCCNS(=O)(=O)c3cccc(F)c3)c2)c(-c2cccc(O)c2)n1`: the growth with SR leukemia is 16.4%; with RPMI-8226 leukemia, 17.5%; with OVCAR-8 ovarian, 57.5%; in the assay with OVCAR-5 ovarian it was 68.2%; with OVCAR-4 ovarian, 57.8%; with SK-OV-3 ovarian, 89.2%. Moreover, the growth in the assay with IGROV1 ovarian was 58.8%; in the assay on OVCAR-3 ovarian it was 65.7%; in the assay on HS 578T breast it was 58.2%; in the assay with NCI/ADR-RES ovarian it was 62%; in the assay on T-47D breast, 35.7%; in the assay with BT-549 breast, 67.4%. In addition, the growth is 61.2% with MDA-MB-435 melanoma; 24.5% in the assay with SW-620 colon; 21.6% in the assay with MCF7 breast; 47.1% in the assay on HCT-116 colon; 15.7% in the assay on HCC-2998 colon; 26.5% with KM12 colon.

On to `CC(C)NCCCNC1=C(Cl)C(=O)c2ccccc2C1=O`, for which the growth in the assay with SR leukemia is -22.7% (active); in the assay with RPMI-8226 leukemia it was 68.4%; with OVCAR-8 ovarian it was 56.9%; with OVCAR-5 ovarian, 138%; in the assay with OVCAR-4 ovarian, 84.1%; in the assay on SK-OV-3 ovarian, 107%. The growth with IGROV1 ovarian was -51.3% (active); in the assay with OVCAR-3 ovarian, 40.8%; in the assay with HS 578T breast it was 27.7%; with NCI/ADR-RES ovarian, 90.5%; in the assay with T-47D breast, 101%; with BT-549 breast it was 99.8%. Moreover, the growth is -66% (active) with MDA-MB-435 melanoma; -30.7% (active) in the assay with SW-620 colon; 63.4% with MCF7 breast; 70.7% in the assay with HCT-116 colon; 59.7% with HCC-2998 colon; 87.2% with KM12 colon.

As to `Cn1ccc(=O)c(S(N)(=O)=O)c1`, the growth with SR leukemia was 72.5%; in the assay on RPMI-8226 leukemia, 66.5%; in the assay on OVCAR-8 ovarian, 101%; in the assay with OVCAR-5 ovarian it was 94.3%; in the assay with OVCAR-4 ovarian, 95.8%; in the assay with SK-OV-3 ovarian, 126%. For the same molecule, the growth in the assay on IGROV1 ovarian is 124%; in the assay with OVCAR-3 ovarian it was 112%; in the assay with HS 578T breast, 104%; in the assay on NCI/ADR-RES ovarian, 94.8%; with T-47D breast it was 93.9%; in the assay on BT-549 breast, 82%. Also, the growth in the assay on MDA-MB-435 melanoma is 103%; with SW-620 colon it was 105%; with MCF7 breast, 111%; with HCT-116 colon it was 102%; in the assay with HCC-2998 colon, 102%; in the assay with KM12 colon, 103%.
